Out of some 2,400 compounds screened, about 950 (40%) were called active. No stated cut-off is given here; in the data, active means inhibition above about 49%; inactive means the rest. Not all results are given here.
target: Trace amine-associated receptor 1 (Homo sapiens) (UniProt Q96RJ0); assay: human TAAR1 antagonists, retest of hits, confirmation, cell-based, fluorescence (AID 651785); conditions: TAAR1-expressing cells, fluorescence antagonist read-out; at 3 µM; stronger effect = higher value;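 further: CHO-Ga16 host cells challenged with agonist PEA near its EC80; 0% = agonist at EC80 plus vehicle and 100% = vehicle with no agonist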
Sequence (Q96RJ0 whole entry, looked up, the tested form may be a part): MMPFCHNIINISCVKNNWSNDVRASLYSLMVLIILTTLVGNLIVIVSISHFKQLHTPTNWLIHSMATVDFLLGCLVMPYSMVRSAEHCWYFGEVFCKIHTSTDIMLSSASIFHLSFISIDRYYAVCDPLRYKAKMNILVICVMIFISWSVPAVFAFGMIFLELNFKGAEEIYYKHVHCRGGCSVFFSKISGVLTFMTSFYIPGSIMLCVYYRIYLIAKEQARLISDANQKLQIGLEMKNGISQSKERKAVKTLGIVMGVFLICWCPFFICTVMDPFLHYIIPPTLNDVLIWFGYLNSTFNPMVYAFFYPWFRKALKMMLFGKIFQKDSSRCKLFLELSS

SMILES	inhibition
COc1ccc2[nH]c(=O)c(CN(Cc3cccnc3)S(=O)(=O)c3ccccc3F)cc2c1	55% (active)
NNC(=O)CNC(c1ccccc1)c1cc(Cl)ccc1NC(=O)c1ccccc1 (stereo not drawn)	34.3% (inactive)
COc1ccc(-c2cc(C(=O)N(C)CC(=O)Nc3ccccc3Cl)c3ccccc3n2)cc1OC	52.2% (active)
CCCCNc1c(-c2cccc(Sc3ccc(OC)cc3)c2)nc2ccccn12	61.9% (active)
CC(C)(C)OC(=O)NCCCCCNC(=O)c1nc[nH]c1C(=O)NCc1ccccc1	37.2% (inactive)
COc1ccc(CN(C)C(=O)c2cc(-c3ccc(C)cc3C)nc3ccccc23)c(OC)c1OC	53.7% (active)
Clc1ccc(Nc2ncnc3c2nnn3Cc2ccccc2)cc1	31% (inactive)
Cc1cccc(C)c1NC(=O)CNC(=O)C1CCCC1	2.87% (inactive)
C/C(=N\Nc1ncc(Cl)cc1Cl)c1ccc(S(=O)(=O)NCc2ccco2)cc1	33% (inactive)
C=CCc1cc(S(=O)(=O)c2ccc(O)c(CC=C)c2)ccc1O	26.4% (inactive)
COC(=O)c1sccc1NC(=O)c1cc(OC)c(OC)c(OC)c1	37.3% (inactive)
O=C(NCC1CCCO1)c1cc2c([nH]c3ccccc32)c(-c2ccc(F)cc2)n1 (stereo not drawn)	46% (inactive)
CC(=O)OCCN(CCCn1c(-c2ccncc2)nc2ccccc21)c1nc(-c2ccc(C)cc2)cs1	36.5% (inactive)
CCc1ccc2c(c1)NC(=O)C2(C)Cc1ccc(OC(F)(F)F)cc1 (stereo not drawn)	44.5% (inactive)
Cc1ccc(C)c(N2CCN(C(=O)CCCCCn3c(=S)[nH]c4ccc(N5CCOCC5)cc4c3=O)CC2)c1	54.2% (active)
CCNS(=O)(=O)c1ccc(CCC(=O)N2CCN(c3cc(Cl)ccc3C)CC2)cc1	50.4% (active)
Cn1c(C(=O)NCCc2ccsc2)cc2c(=O)n(C)c3ccccc3c21	38.8% (inactive)
O=C(O)c1ccc(NC(=O)c2cn(-c3ccccc3)nc2-c2ccc(Cl)cc2)cc1	46.9% (inactive)
COc1ccc(C(=O)Oc2ccc(-c3nnco3)cc2)cc1S(=O)(=O)N1CCOCC1	47.2% (inactive)
CC(=O)N1CCN(C(=O)c2cc(-c3ccc(Cl)s3)nc3ccccc23)CC1	38.7% (inactive)
COc1ccc(OC)c2[nH]c(=O)c(CCNC(=O)C(=O)c3c[nH]c4ccccc34)cc12	49.5% (active)

SMILES	inhibition
Cn1c2ccccc2c(=O)c2c(=O)n(Cc3ccco3)c(COc3ccccc3)nc21	51% (active)
CSCCC(NC(=O)COc1ccccc1)C(=O)OCCOc1ccc(Br)cc1 (stereo not drawn)	17.8% (inactive)
Cc1nc(N2CCN(c3ccccn3)CC2)c2c(C)c(C(=O)Nc3ccc(F)cc3)sc2n1	53% (active)
C[C@@H]1CN([C@@H](C)CO)S(=O)(=O)c2ccc(C#Cc3cccc(F)c3)cc2O[C@H]1CN(C)S(=O)(=O)c1cn(C)cn1	53% (active)
O=C(Oc1ccc(-c2nnco2)cc1)c1ccc(F)c(S(=O)(=O)N2CCOCC2)c1	61.4% (active)
O=C(COC(=O)CCCSc1nc2ccccc2[nH]1)Nc1ccc(Oc2ccccc2)cc1	50.7% (active)
O=C(NCCN1CCOCC1)c1ccc(/C=C2\Sc3ccccc3N(Cc3ccc(F)cc3)C2=O)cc1	52.2% (active)
COc1ccc(-c2cc(C(=O)N(C)Cc3ccccc3)c3ccccc3n2)cc1	44.3% (inactive)
Cc1cc(Br)ccc1NC(=O)c1cnc(N2CCN(c3ccccn3)CC2)c2ccccc12	55.2% (active)
Oc1ccccc1N1CCN(c2ncnc3sc(-c4ccccc4)cc23)CC1	47.6% (inactive)
CSc1ncnc2c1ncn2CC(=O)C1CCC2C3CCC4=CC(=O)CCC4(C)C3CCC12C (stereo not drawn)	61.9% (active)
COc1ccc(NC(=O)C2CCCN(S(=O)(=O)c3cccc4cccnc34)C2)cc1OC (stereo not drawn)	45.3% (inactive)
COc1ccc(-c2cc(C(=O)Nc3ccccc3O)c3ccccc3n2)cc1	59% (active)
O=S(=O)(c1cccs1)N1CCCc2nc(-c3ccc(Br)cc3)ccc21	36.2% (inactive)
O=C(OCC(=O)N(CCc1ccccc1)Cc1ccccc1)c1ccccc1[N+](=O)[O-]	47.4% (inactive)
Nc1nonc1-n1nnc(C(=O)N/N=C/c2c[nH]c3ccccc23)c1-c1ccccc1	33.6% (inactive)
COc1ccc(NC(=O)c2cc(-c3ccc(C)o3)nc3ccccc23)cc1	41.2% (inactive)
COc1ccc(N(CC(=O)N/N=C/c2cccs2)S(=O)(=O)c2ccc(OC)c(OC)c2)cc1	42.2% (inactive)
Cc1cccc(NC(=O)c2nc[nH]c2C(=O)NCC(=O)OCc2ccccc2)c1	46% (inactive)
CC(C)N(Cc1ccccc1)C(=O)COC(=O)c1ccccc1SCC(=O)N1CCCC1	52.8% (active)
O=S1(=O)c2c(cccc2N2CCCCC2)O[C@H](COCc2ccccc2)CN1C1CC1	32.1% (inactive)

SMILES	inhibition
O=c1[nH]c(CSc2ncc(-c3ccc(F)cc3)n2Cc2ccco2)nc2ccccc12	54% (active)
Cc1ccccc1OCC(=O)Nc1ccc(N2CCN(C(=O)C(C)C)CC2)c(Cl)c1	55.3% (active)
O=C(NCCN1CCOCC1)c1ccccc1N1C(=O)[C@@H]2Cc3c([nH]c4ccccc34)C(c3cccc(Cl)c3)N2C1=O (stereo partly drawn)	39.5% (inactive)
N#Cc1cccc(NC(=O)COC(=O)c2ccccc2C(=O)c2ccc(Cl)c([N+](=O)[O-])c2)c1	52.5% (active)
C[C@H](NC(=O)c1nc[nH]c1C(=O)NCC(=O)OC(C)(C)C)C(=O)OCc1ccccc1	46.1% (inactive)
C=CCC[C@H](Cc1ccc(F)cc1)C(=O)OC[C@H](C)NC(=O)[C@H](CC=C)CC(=O)N(CCO)Cc1ccccc1	54% (active)
CC/C(=N/Nc1ccccc1)c1cnnc(SC)n1	1.16% (inactive)
COc1ccc(CCNC(=O)c2ccc(CS(=O)(=O)c3ccc(Br)cc3)o2)cc1OC	52.1% (active)
CSCCC(NC(=O)COc1ccccc1)C(=O)OCC(=O)c1cc2ccccc2o1 (stereo not drawn)	33.3% (inactive)
CCOc1ccc(N2CC(C(=O)N/N=C/c3sccc3C)CC2=O)cc1 (stereo not drawn)	9.4% (inactive)
CC(=O)Nc1ccc(NC(=O)COC(=O)C2CCC(C(C)(C)C)CC2)cc1 (stereo not drawn)	52.9% (active)
COC(=O)[C@@]1(Sc2ccc(C)cc2)CC(=O)N(c2cccc(SC)c2)[C@@H]1c1ccccc1	47.3% (inactive)
COc1ccc(CCNC(=O)C(=O)NCC2OCCN2S(=O)(=O)c2ccc(OC)c(C)c2)cc1 (stereo not drawn)	26.8% (inactive)
Cc1ccc(-n2c(C)cc(/C=N\NC(=O)CC(=O)NC(C)C)c2C)cc1	97.9% (active)
O=C(N/N=C/c1ccc(Cl)c(Cl)c1)c1ccc2nc[nH]c2c1	52.9% (active)
COc1ccc(Cl)cc1NC(=O)CCS(=O)(=O)c1cc2c(cc1C)NC(=O)CO2	36% (inactive)
CC(C)Oc1cc(F)ccc1-c1cc(C(=O)Nc2ccc(F)cc2)[nH]n1	46.1% (inactive)
CCN=C1SC(CC(=O)Nc2ccc(C)cc2)C(=O)N1CC (stereo not drawn)	59.2% (active)
COC(=O)C1=C(C)N(Cc2ccc(F)cc2)C(=S)NC1c1cccc(Cl)c1 (stereo not drawn)	36.5% (inactive)
CNC(=O)c1ccsc1NC(=O)c1ccc(S(=O)(=O)N2CCc3ccccc32)cc1	43.2% (inactive)
Cc1cc(C(C)(C)C)oc1C(=O)N(CC(=O)NC1CCCC1)Cc1ccc(Cl)cc1	43.7% (inactive)

SMILES	inhibition
COc1ccc(C2=NOC(Cn3nc(C(=O)NCc4ccc5c(c4)OCO5)cc3-c3ccccc3)C2)cc1 (stereo not drawn)	48.2% (inactive)
CSC(=S)N/N=C/c1c[nH]c2ccccc12	65.5% (active)
O=C(NCCN1C(=O)S/C(=C\c2cccnc2)C1=O)c1ccc(S(=O)(=O)N2CCCC2)cc1	29.7% (inactive)
Cc1ccc2cccc(OCCCOc3ccccc3CO)c2n1	26.4% (inactive)
CCOC(=O)C1=C(NC(=S)NC(=O)c2ccccc2)c2ccccc2CC1(C)C	42.7% (inactive)
Cc1cccc(NC(=O)c2ccc(COc3ccccc3[N+](=O)[O-])o2)n1	35% (inactive)
COc1ccc(CC(=O)Nc2c(C(N)=O)oc3ccccc23)cc1	28.8% (inactive)
COc1ccc(-c2cc(C(=O)N(C)Cc3ccc(OC)c(OC)c3OC)c3ccccc3n2)cc1OC	56.9% (active)
O=C(CCc1ccccc1)Nc1cccc(-c2nnc(-c3ccco3)o2)c1	49.1% (active)
COc1cc(OC)cc(C(=O)OCC(=O)Nc2sccc2C(N)=O)c1	48.2% (inactive)
COC(=O)Cc1nnn2c1[C@H](C)[C@H](c1ccccc1Br)OCC2	65.9% (active)
COc1ccc(C(=O)Nc2ccccc2C(=O)N/N=C/c2ccc(O)c(OC)c2)cc1	45.9% (inactive)
O=C(COC(=O)c1c2c(nc3ccccc13)CCCC2)c1ccc(Br)s1	41% (inactive)
Cc1ccc2c(c1)N(CC(=O)NCCc1ccc(Cl)cc1)C(=O)c1cccnc1O2	50.5% (active)
O=C(COC(=O)c1ccccc1SCC(=O)N1CCCC1)Nc1ccccc1OC(F)F	52.2% (active)
Cc1ccc(SCc2c(C(=O)N/N=C/c3cccnc3)nnn2-c2nonc2N)cc1	59.3% (active)
COc1ccc(/C=C/C(=O)Nc2ccc(C34CC5CC(CC(O)(C5)C3)C4)cc2)cc1OC	57.9% (active)
CCN1CCc2c(C#N)c(NCc3ccccc3)nc(NCCO)c2C1	0.04% (inactive)
O=C(Nc1ccc(-c2nnc(-c3ccccc3)o2)cc1)c1ccc(Br)o1	21.3% (inactive)
CC(=O)c1ccccc1OCc1ccc(C(=O)c2ccccc2)cc1	56.3% (active)

Source: PubChem BioAssay AID651785 (The Scripps Research Institute Molecular Screening Center, 2012)
